Assay [1] concerns the target T1, Aspartate--tRNA(Asp/Asn) ligase (Mycobacterium tuberculosis (strain ATCC 25618 / H37Rv)) (UniProt P9WFW3). Also: in the data most compounds retested in dose-response had high values.
T1 sequence (whole entry): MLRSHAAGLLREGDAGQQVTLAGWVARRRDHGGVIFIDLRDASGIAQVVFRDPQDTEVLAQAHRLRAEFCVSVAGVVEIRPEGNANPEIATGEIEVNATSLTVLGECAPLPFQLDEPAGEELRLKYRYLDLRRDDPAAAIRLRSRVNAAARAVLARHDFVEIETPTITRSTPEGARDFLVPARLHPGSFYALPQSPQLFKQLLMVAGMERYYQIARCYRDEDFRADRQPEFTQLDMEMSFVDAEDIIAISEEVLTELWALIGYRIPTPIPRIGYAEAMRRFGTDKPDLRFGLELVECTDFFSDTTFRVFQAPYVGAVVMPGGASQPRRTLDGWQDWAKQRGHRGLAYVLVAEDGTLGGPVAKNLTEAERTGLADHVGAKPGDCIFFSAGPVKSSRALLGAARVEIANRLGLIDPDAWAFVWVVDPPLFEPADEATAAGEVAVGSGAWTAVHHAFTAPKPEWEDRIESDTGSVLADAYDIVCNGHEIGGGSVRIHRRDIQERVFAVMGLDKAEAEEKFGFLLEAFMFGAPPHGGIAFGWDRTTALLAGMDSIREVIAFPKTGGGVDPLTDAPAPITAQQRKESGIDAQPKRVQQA
Nature of the assay: Assay for Asp RNA synthetase-1 from Mycobacterium tuberculosis. The class given is functional. Further details: scale not given: direction of the effect not stated beside the values. As to conditions: 30 µM.

For assay [2], the target named is Shiga toxin 2 (Escherichia coli O157:H7) (UniProt P09385+P09386). Nature of the assay: E. coli 0.157:H7 Shiga Toxin SOP - stx2 screening assay. The class given is functional. On the set-up: scale not given: direction of the effect not stated beside the values. As to conditions: 30 µM.

With `CC(C)(C)c1n[nH]c(C2CN(C(=O)CCc3cscn3)CCO2)n1` (configuration not stated), the Percent Effect is -2.97% in assay [1] and 7.94% in assay [2].
On the same counts, the results for `COCc1c(C(=O)O)nnn1Cc1cccc(C(F)(F)F)c1` are -5.23% and -31%.
Turning to `O=C(N1CCC(Nc2cccnn2)CC1)C1(c2ccc(F)cc2)CC1`, the results for the Percent Effect in assay [1] and in assay [2] were 4.44% and -20.3%, respectively.
As to `O=C1CC(c2cccnc2)C2(CCN(C(=O)c3ccncc3)CC2)N1` (configuration not stated), the Percent Effect in assay [1] was -5.73%; in assay [2], 7.39%.
Regarding `O=C(C1CCCCC1)N1CCC2(CCCN2CC2CC2)CC1`, the Percent Effect in assay [1] is 2.39%; in assay [2], -6.44%.
Turning to `CC(C)Oc1ncccc1CNC(=O)N1CCC1c1ccccc1` (configuration not stated), the Percent Effect was 0.589% in assay [1] and -9.32% in assay [2].
As to `CCO[C@@H]1CO[C@@]2(CCCN(C(=O)c3ccc(OC)c(F)c3)C2)C1`, the Percent Effect was 2.11% in assay [1] and -23.8% in assay [2].
Take `CN1CCN(c2ncc3c(=O)n(-c4cccc(F)c4)c(=O)[nH]c3n2)CC1`: the Percent Effect was 11.2% in assay [1] and -20.7% in assay [2].
Regarding `CC(=O)N1CCC(Oc2ccc(C#N)cn2)CC1`, the Percent Effect in assay [1] was -4.74%; in assay [2] it was -70.8%.
On to `CN(C)CCO[C@@H]1CC[C@H]2[C@H]1OCCN2C(=O)CCc1ccccc1`, for which the Percent Effect in assay [1] is -1.17%; in assay [2], -27.7%.
On the same counts, the results for `CNS(=O)(=O)c1ccc(C(=O)NCCNc2ncccn2)cc1` are -1.6% and 25.5%.
Regarding `O=C(c1ccoc1)N1CCCn2cnc(COCC3CC3)c2C1`, the Percent Effect in assay [1] is -5.91%; in assay [2] it was -6.53%.
On the same counts, the results for `CN(C)Cc1ccc(C2CCCCN2C(=O)c2cc(C3CC3)n[nH]2)cc1` (configuration not stated) are -1.82% and 2.95%.
On the same counts, the results for `O=C(NC1CC1)[C@@H]1CCO[C@@H]2CCN(Cc3ccsc3)C[C@H]21` are 0.474% and -0.513%.
On the same counts, the results for `O=C(CCCOc1ccc(F)cc1F)N1CCCC1Cn1cccn1` (configuration not stated) are -7.61% and 17.6%.
On to `CN(CC(=O)NCc1ccccn1)CC1CCCN1c1cccnn1` (configuration not stated), for which the Percent Effect in assay [1] is -4.1%; in assay [2], -17.5%.
On the same counts, the results for `O=C(CCc1cc(O)no1)N1CCCC(COc2ccc(F)cc2)C1` (configuration not stated) are -2.45% and -19.8%.
On the same counts, the results for `Cc1ccc2c(c1)OCCCC2NCc1nnc2n1CCCCC2` (configuration not stated) are -4.58% and 3.72%.
With `CN(C)C(=O)N1CCn2nc(CNC(=O)CCC(F)(F)F)cc2C1`, the results for the Percent Effect in assay [1] and in assay [2] were 2.12% and -7.2%, respectively.
For `COCC(=O)N1CCC2(CCN(Cc3ccccn3)CC2)CC1`, the Percent Effect in assay [1] is 6.21%; in assay [2], -8.31%.
On the same counts, the results for `CC1c2ncc(CN3CCN(C)CC3)n2CCN1Cc1cccnc1` (configuration not stated) are 1.75% and -23.1%.
On the same counts, the results for `CCc1cnc(CN(C(C)=O)C2CCN(CCc3cnn(C)c3)C2)o1` (configuration not stated) are -5.68% and 20.4%.
For `Cc1cc(C(=O)NCc2ccnc(N(C)C)c2)c(C)o1`, the Percent Effect is 5.55% in assay [1] and -9.84% in assay [2].
On the same counts, the results for `Cc1cc(C)n(CC2CN(Cc3cccc(C(N)=O)c3)CCO2)n1` (configuration not stated) are -8.8% and -5.62%.
For `CCc1noc(C(C)N2CCC(C(=O)Nc3cnn(CC)c3)CC2)n1` (configuration not stated), the Percent Effect was -3.65% in assay [1] and -12.4% in assay [2].
With `COc1ccc(NC(=O)N2CCN(c3ncccn3)CC2)cn1`, the results for the Percent Effect in assay [1] and in assay [2] were -4.63% and -16.1%, respectively.
As to `CCN(CCn1cccn1)Cc1nc(-c2ccccc2F)oc1C`, the Percent Effect in assay [1] was -0.808%; in assay [2], -3.06%.
For `Cn1cnc2c1CCN(Cc1csc(-c3ccsc3)n1)C2`, the Percent Effect in assay [1] is 3.77%; in assay [2] it was -95.3%.
On the same counts, the results for `Cn1cc2c(n1)C(CNC(=O)Cc1ccsc1)OCC2` (configuration not stated) are -0.539% and -23.6%.
On the same counts, the results for `Cc1nn(C)c(Cl)c1CNCc1cccnc1N1CCN(C)CC1` are -1.56% and -1.67%.
For the compound `O=C(CN1CCCCC1Cn1cncn1)NCCC1=CCCCC1` (configuration not stated), the Percent Effect came to 2.88% in assay [1] and 11.4% in assay [2].
On the same counts, the results for `CC(C)c1nc(C(=O)N2CCCC(n3cncn3)C2)c[nH]1` (configuration not stated) are -5.02% and -8.87%.
On the same counts, the results for `COc1ccccc1OC1CCN(Cc2cnc(N(C)C)nc2)CC1` are -2.72% and 17.9%.
Consider `Cc1nc(CN2CCCC(NCCOc3ccccc3)C2)no1` (configuration not stated), for which the Percent Effect in assay [1] was -8.02%; in assay [2], -0.215%.
Turning to `Cn1ccnc1CN1CCCCC1Cn1cccn1` (configuration not stated), the Percent Effect in assay [1] was determined as 2.66%; in assay [2], 11.2%.
On the same counts, the results for `CCc1noc(CNc2cc(F)ccc2OCC2CCCO2)n1` (configuration not stated) are 0.569% and -4.24%.
On the same counts, the results for `O=C(CCn1cccn1)N1C[C@@H]2CC[C@H](C1)N(Cc1ccccn1)C2=O` are 0.301% and 3.51%.
Take `Cc1nn(C)cc1C(=O)Nc1cccc(CN2CCC(CO)CC2)c1`: the Percent Effect in assay [1] was 3.06%; in assay [2], -101%.
On the same counts, the results for `O=C1CC(c2ccsc2)c2sc(C(=O)O)c(-c3ccccc3)c2N1` (configuration not stated) are 1.95% and 17.4%.
Turning to `CCc1cnc(CNc2ccc(C(=O)N3CCCC(C)C3)cc2C)o1` (configuration not stated), the Percent Effect is -5.74% in assay [1] and 21.6% in assay [2].
On the same counts, the results for `O=C(c1cccnc1)N1CCn2nnc(COc3cccnc3)c2C1` are 6.79% and -23.3%.

Source of the values: ChEMBL document CHEMBL3988442, “University of Dundee, Small-Polar-MMV Screening Library” (2021).
